Assay results published in PubChem BioAssay (Tox21).
Inconclusive results are not listed. Where a call stands in place of a potency, no number is given. The source made the active and inactive calls. Calls come from the whole dose curve; as a rule, active = well fitted inhibition curve with a large enough effect in the repeat runs; inconclusive = weak or mixed curves, or effect the other way; inactive = no such curve, though single readings can be large or run the other way.

Molecular target: Nuclear receptor subfamily 1 group I member 3 (Homo sapiens) (UniProt Q14994)
Test: qHTS assay to identify small molecule antagonists of the constitutive androstane receptor (CAR) signaling pathway (AID 1224838);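 note: HepG2 cells stably expressing hCAR with CYP2B6 luciferase reporter stimulated by CITCO; nearly all actives have a fitted effect of over 40% in size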
Settings: HepG2-CYP2B6-hCAR luciferase, CITCO-stimulated, 24 h; series mostly up to 92.4 µM
Description: U.S. Tox21 Program National Center for Advancing Translational Sciences [NCATS] NIH Chemical Genomics Center [NCGC] U.S. Environmental Protection Agency [EPA] National Institutes of Environmental Health Sciences [NIEHS] National Toxicology Program [NTP] U.S. Food and Drug Administration [FDA] Tox21 Assay Overview: The constitutive androstane receptor (CAR) is a nuclear receptor which regulates multiple drug metabolizing enzymes (DMEs) and transporters. Activating CAR will generally increase the transcription and subsequent translation of CYP2B6 and CYP3A4. These two DMEs represent about 50% of the drug metabolizing potential in the body. When CAR is deactivated, the metabolizing potential in the body will decrease, subsequently increasing the toxicity in the body or lowering the therapeutic potential of a pro-drug. Recently, there have also been studies performed indicating CARs role in energy metabolism and cancer therapy. Therefore, inhibiting CARs activity could have a potential effect on diabetes and cancer. Identifying environmental toxins and compounds which modulate CAR, through the use of the Tox21 10K compound collection, will be an important step in determining the toxicity and potential therapeutic effects these factors will have on the human body.
Tox21 Assay Protocol Summary: A double-stable (hCAR and CYP2B6-2.2kb) transfected cell line, derived from human hepatoma (HepG2) cells, was utilized for the duration of the quantitative high-throughput screens. The HepG2-CYP2B6-hCAR cells suspended in DMEM culture medium supplemented with 10% FBS, 5 ug/mL blasticidin, 0.5 mg/mL geneticin, 100 U/mL penicillin and 100 ug/mL streptomycin were dispensed at 2500 cells/4 uL/well in 1536-well white solid bottom plates using a Multidrop Combi. After the assay plates were incubated at 37 C/5% CO2 for 4 hrs, 23 nL of compounds at 15 concentrations (from 5-48 columns) or positive control (from 1 to 4 columns) were transferred to the assay plates using a Pintool station. One uL of CITCO, was added using a Flying Reagent Dispenser to generate a final concentration of 50 nM CITCO inside each well. After a 24 hr incubation period at 37 C/5% CO2, four uL of ONE-Glo reagent was added into the assay plates using a Flying Reagent Dispenser. After a 30 min incubation period at room temperature, the luminescence intensity in the assay plates was measured using a ViewLux plate reader.

Chain of Nuclear receptor subfamily 1 group I member 3 (Homo sapiens) (Q14994 whole entry, looked up): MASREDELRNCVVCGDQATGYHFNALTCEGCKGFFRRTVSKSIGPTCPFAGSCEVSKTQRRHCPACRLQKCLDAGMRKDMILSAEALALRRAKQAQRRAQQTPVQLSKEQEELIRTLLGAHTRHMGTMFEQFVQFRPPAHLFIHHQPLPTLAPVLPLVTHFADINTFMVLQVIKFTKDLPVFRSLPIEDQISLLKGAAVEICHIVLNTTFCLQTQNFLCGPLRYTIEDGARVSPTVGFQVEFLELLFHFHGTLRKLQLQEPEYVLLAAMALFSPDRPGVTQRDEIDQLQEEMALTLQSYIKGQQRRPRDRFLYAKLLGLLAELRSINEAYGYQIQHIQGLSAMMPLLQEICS

Compound	Potency	activity, negative = inhibition
CC(C)CO	inactive	
N#Cc1cscn1	inactive	
C=Cc1ccc(C(C)(C)C)cc1	inactive	
COc1c2occc2c(OC)c2c(=O)cc(C)oc12	inactive	
OC1(c2ccc(Cl)cc2)CCNCC1	inactive	
CC(CO)(CO)CO	inactive	
CCC(=O)c1c(O)cc(O)cc1O	inactive	
CC1OCCC1=O (stereo not given)	inactive	
Cn1c(=O)c2c(ncn2CCO)n(C)c1=O	inactive	
CN(C)CC/C=C1/c2ccccc2COc2ccc(CC(=O)O)cc21	inactive	
CCCC(=O)Nc1ccc(OCC(O)CNC(C)C)c(C(C)=O)c1 (stereo not given)	inactive	
Cn1nnc2c(C(N)=O)ncn2c1=O	inactive	
N#Cc1ccccc1O	inactive	
CC(C)Cn1cnc2c1c(=O)n(C)c(=O)n2C	inactive	
c1ccc(B(c2ccccc2)c2ccccc2)cc1	inactive	
N[C@@H](CSCCCO)C(=O)O		5.4% [at 19 µM] (inactive)
N#CCC(=O)NN	inactive	
CC(C)C[C@@H]1[C@H](c2ccccc2)OC(=O)N1CCCN1CCCCCC1	inactive	
CN(C)CCOC(=O)C(c1ccccc1)C1(O)CCCC1 (stereo not given)	inactive	
O=C(Cn1ccnc1[N+](=O)[O-])NCc1ccccc1	inactive	

Compound	Potency	activity, negative = inhibition
Cc1cc(-c2ccccc2)nnc1NCCN1CCOCC1	inactive	
CCCCCCCCCCCCCCCCCC#N	inactive	
CCC(C)C(C)=O (stereo not given)	inactive	
O=Cc1cc2ccccc2o1	inactive	
CSc1cnccn1	inactive	
CN(C)C(C)(C)CO	inactive	
CCO[Si](CC)(OCC)OCC	inactive	
Cc1ccc(C(C)NC(=O)[C@@H](NC(=O)OC(C)C)C(C)C)cc1 (stereo not given in full)	inactive	
NCC1(Cc2noc(=O)[nH]2)CCCCC1	inactive	
OCCN1CCOCC1	inactive	
COc1ccc2c(c1)c1c3n2CCN(C)C3=NCC1	inactive	
CCNC(=O)NCc1cccc(Cl)c1	inactive	
CN(C)CCCCl	inactive	
CCOc1ccccc1OCC1CNCCO1 (stereo not given)	inactive	
COc1nc(N)nc2nc[nH]c12	inactive	
COc1cc2c(cc1OC)CN(C(=O)[C@H](C)N[C@@H](CCc1ccccc1)C(=O)O)[C@H](C(=O)O)C2	inactive	
Cc1c(NC(=O)c2cccnc2)c(=O)n(-c2ccccc2)n1C	inactive	
OC1OCCOC1O (stereo not given)	inactive	
C/C=C(\C)C(C)=O	inactive	
CN(C)CCCO[C@@H]1[C@H]2OC(C)(C)O[C@H]2O[C@@H]1C(O)CO (stereo not given in full)	inactive	
